Rows were chosen to be rich in hits. Some 2.2% of all compounds tested hit in one or more screens of this group.
Nrf2 ARE act: activates Nrf2 signaling | AREc32 ARE-luciferase reporter (MCF7-derived line), luminescence, 24 h | Potency, µM (doses to about 46.1 µM), inactives show top-dose activation, hits mostly activators | hit rate 0.31% among 410,000; also: % of control where 0% means no effect; nearly all actives have a fitted effect of over 65% in size
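Cells of the AREc32 ARE-luciferase line are plated in OPTI-MEM containing 5% FBS and left overnight at 37 deg C. Compounds are pinned in, incubation continues 24 hr, and firefly luciferase signal is then measured.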
Pin1 inh: blocks the human prolyl isomerase Pin1. Q13526. Pin1 FP peptide displacement, HiFluor488, 10 min. Potency, µM (series often up to 115 µM), for the others: at the highest dose activity, negative = inhibition, hits mostly inhibitors. hit rate 0.009% among 390,000. AID 504891; active = well fitted inhibition curve with a large enough effect in the polarisation, with a control signal flat, not every such curve was filed as active; inconclusive = small, poorly fitted or top-dose-only effect, or effect the other way, or a change in a side signal; inactive = no such curve, though single readings can be large or run the other way; the % refers to the polarisation; also: % is scaled to controls: 0 for no effect and ±100 for the full control effect
Target sequence (Q13526 whole entry, looked up): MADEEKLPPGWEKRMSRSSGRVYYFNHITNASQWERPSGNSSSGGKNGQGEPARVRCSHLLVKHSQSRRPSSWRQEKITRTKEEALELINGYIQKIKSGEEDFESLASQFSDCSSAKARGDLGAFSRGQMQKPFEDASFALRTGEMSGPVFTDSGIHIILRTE
Nrf2 inh: inhibitors of Nrf2 signaling. A549 ARE-Fluc reporter, luciferase luminescence, 18-24 h. Potency, µM (top dose mostly 46 µM), without a hit: at the highest dose activity change, negative = inhibition, actives largely listed as inhibitors. hit rate 2.1% among 360,000. AID 504444; also: % is scaled to controls: 0 for no effect and ±100 for the full control effect; nearly all actives have a fitted effect of over 60% in size
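Nrf2 activity is the BugLite luminescence, read 15 min after reagent at room temperature, following CellTiter-Fluor cytotoxicity readout (30 min, 37C). Compound titrations were applied for 18-24 h to 5000 A549 ARE_Fluc cells/well in 5% FBS OPTI-MEM.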
A549 tox: kills or reduces viability of A549 cells in Nrf2 counter-screen; A549 ARE-Fluc cells, CellTiter-Fluor viability, 18-24 h; Potency, µM (titrated, usually from 46 µM), for inactives: at the highest dose activity change, negative = cytotoxicity, most hits filed as inhibitors; hit rate 0.16% among 390,000; also: % is scaled to controls: 0 for no effect and ±100 for the full control effect
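A549 ARE-Fluc cells in 5% FBS OPTI-MEM, 5000 cells/well, rested 2 h then exposed to compounds in concentration-response for 18-24 h at 37 °C. Viability by CellTiter-Fluor fluorescence (Ex 405/Em 525) after 30 min; luciferase luminescence (BugLite, 15 min, RT) read afterwards.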
* marks the source's active call; other numbers are inactive results; ? = inconclusive; . = not tested or not shown; ! = a repeat was not active; [ ] = another dose, or the depositor's remark. Unless noted, calls follow the shape of the dose curve; as a rule, active = well fitted curve in the direction sought with a large enough effect; inconclusive = small, poorly fitted or top-dose-only effect, or another doubt; inactive = no such curve, though single readings can be large; an effect the other way counts as inactive or inconclusive. Potency is read from the fitted curve at half-maximal effect.

SMILES	Nrf2 ARE act	Pin1 inh	Nrf2 inh	A549 tox
CCOc1ccc(Nc2nn(-c3ccc(OC(F)(F)F)cc3)nc2C(C)=O)cc1	3%	2%	11%	1%
CCOc1ccccc1NC(=O)Nc1nnc(N2CCCC(C)C2)s1 (stereo not given)	3%	-1%	-11%	14%
O=C(NC1CCCCC1)c1ccc2ccccc2c1	4%	.	.	.
COc1ccccc1C(=O)N1CCN(Cc2cc(=O)oc3cc(C)ccc23)CC1	5%	2%	15%	-9%
COc1ccc(CC(=O)Nc2nc(C(C)(C)C)cs2)cc1	2%	5%	13µM*	?
Cc1cccc(Cn2c(=O)n(-c3cc(C)cc(C)c3)c(=O)c3oc4ccccc4c32)c1	1%	47%	-2%	0%
Cc1ccc(CCNC(=O)c2cc3c(s2)-c2ccccc2OC3)cc1	0%	?	18µM*	?
CCC1CCCCN1S(=O)(=O)c1ccc(NC(=O)c2ccncc2)cc1 (stereo not given)	-1%	2%	8.2µM*	-15%
CC1(C)CC(=O)C(C2C3=C(CC(C)(C)CC3=O)Oc3c(Br)cc(Br)cc32)=C(O)C1 (stereo not given)	0%	-3%	23µM*	?
COc1ccc(/C(C)=N/NC(=O)c2nnn(-c3nonc3N)c2-c2ccccc2)cc1	0%	27%	-15%	1%
CCOc1ccc(OCC(=O)N2CCN(S(=O)(=O)c3ccccc3)CC2)cc1	-1%	.	.	.
CC1CCN(C(=O)CN2C(=O)c3cccc4cccc(c34)C2=O)CC1	11µM*	1%	2%	-2%
CCN(C(=O)CN1C(=O)S/C(=C\c2cccc(Cl)c2)C1=O)C1CCS(=O)(=O)C1 (stereo not given)	11µM*	-4%	-16%	0%
Cc1ccc(C)c(CSc2nc3ccncc3n2CC(=O)Nc2ccc(N(C)C)cc2)c1	8%	1%	?	1%
C[C@@H](NC(=O)c1nc[nH]c1C(=O)N[C@@H](CCCCNC(=O)OC(C)(C)C)C(=O)OC(C)(C)C)c1ccccc1	-1%	0%	16µM*	?
COc1ccc(-c2nc(Cn3c(SCc4cccc(F)c4)nc4cccnc43)c(C)o2)cc1	-1%	50%	21µM*	-25%
O=C(c1ccc(S(=O)(=O)c2ccccc2Cl)c([N+](=O)[O-])c1)N1CCN(Cc2ccccc2)CC1	19%	6%	18µM*	?
Cc1ccc(Nc2ccc3cc(S(=O)(=O)N4CCC(C)CC4)ccc3n2)c(Cl)c1	0%	12%	-8%	-18%
Cc1ccccc1-c1nc(CS(=O)(=O)CC(=O)NCCCc2ccccc2)c(C)o1	0%	4%	21µM*	?
COc1ccccc1C1C(C(=O)Nc2ccccc2)=C(C)Nc2nc(-c3ccccc3)nn21 (stereo not given)	1%	-5%	2%	2%
O=[N+]([O-])c1cccnc1N1CCN(Cc2ccc3c(c2)OCO3)CC1	0%	-10%	3%	-1%
COc1cccc(-c2csc3ncnc(Sc4nnnn4C)c23)c1	?	26%	26µM*!	?
Cc1ccc(Cn2ncc3c(N4CCN(Cc5ccc(Cl)cc5)CC4)ncnc32)cc1	1%	25%	8.2µM*	-14%
CNc1oc(-c2ccccc2F)nc1S(=O)(=O)c1ccc(C)cc1	3%	?	26µM*	-11%
COc1ccc(-c2noc(CCC(=O)NC3CCCC3)n2)cc1	0%	1%	?	-9%
SMILES	Nrf2 ARE act	Pin1 inh	Nrf2 inh	A549 tox
COc1cccc(Cn2ncc3c4sc(C)cc4n(C)c3c2=O)c1	.	2%	-20%	-3%
CCOc1ccccc1NC(=O)c1nn(C)c2c1CSc1ccccc1-2	3%	-9%	18µM*	-13%
CN(C)c1ccc(C=c2c3cc([N+](=O)[O-])ccc3n3c2cc(-c2ccccc2)[n+]3C)cc1	-4%	?	8.2µM*	?
COc1cccc(C2c3c(ncn(-c4ccccc4-c4ccccc4)c3=N)Oc3ccc4ccccc4c32)c1 (stereo not given)	.	17%	18%	-1%
CCCCNC(=O)Cn1c(SCc2cccc(C)c2)nc2ccncc21	.	7%	?	7%
Cc1ccc(NC(=O)c2ccc(N/N=C/c3cccc(O)c3)c([N+](=O)[O-])c2)cc1	3%	15%	18µM*	?
COC(=O)C1=C[C@@H](C(=O)OC)C2C3=C(C(=O)[C@]2(C)NC(=O)c2ccccc2)[C@H](C)n2c(=O)n(-c4ccccc4)c(=O)n2[C@@H]3C1 (stereo not given in full)	.	-7%	?	-1%
CCOC(=O)c1c(C)[nH]c(C(=O)OCC(=O)Nc2sccc2C(N)=O)c1C	-1%	56%	8.2µM*	?
O=C(Nc1ccc(F)c(Cl)c1)C1CCCN1S(=O)(=O)c1ccc(F)cc1 (stereo not given)	4%	-8%	1%	-14%
Cc1cccc2sc(NC(=O)C3c4ccccc4Oc4ccccc43)nc12	0%	2%	21µM*	-11%
N#Cc1ccc(NC(=O)Nc2ccc(Cl)cc2)cc1	2%	-10%	18µM*	?
COc1ccccc1NC(=O)COc1ccccc1	11µM*	2%	?	5%
COc1ccccc1CNc1ncnc2c1c(-c1ccccc1)cn2-c1cccc(C)c1	4%	-2%	.	14%
CC1(c2ccccc2)O[C@@H]2C[C@H]3[C@@H]4CCC5=CC(=O)C=C[C@]5(C)[C@@]4(F)[C@@H](O)C[C@]3(C)[C@]2(C(=O)CO)O1 (stereo not given in full)	3%	?	0.026µM*	-5%
CCc1nc(NC(C)C)c2oc3ccccc3c2n1	3%	?	-7%	-1%
O=C1Nc2ccccc2/C1=C/c1ccccc1F	?	-6%	14%	1%
CCOC(=O)c1[nH]c2c(c1-c1ccccc1)C(=O)CC(c1ccc(OC)c(OC)c1)C2 (stereo not given)	1%	?	21µM*	0%
Cn1c(=O)c2cc(S(=O)(=O)Nc3cc(C(=O)O)cc(C(=O)O)c3)ccc2n(C)c1=O	0%	-11%	5%	5%
C/C(=N\NC(=O)c1ccc(CN(C)S(=O)(=O)c2ccc(C)cc2)cc1)c1ccc(OC(F)F)cc1	0%	-2%	5.2µM*	-18%
COc1cc(C=C2Cc3ccccc3C2=O)cc(OC)c1OC	7.1µM*	.	.	.
O=S(=O)(NCC(Nc1ccc(Cl)cc1)c1ccccc1)c1ccc(Cl)cc1 (stereo not given)	0%	?	21µM*	?
CCC(Cn1nnc2ccccc2c1=O)NC(=O)Nc1cc(OC)cc(OC)c1 (stereo not given)	0%	-4%	7%	3%
O=C(/C=C/c1ccco1)OCc1nnc(-c2ccc(Cl)cc2)o1	14µM*	19%	?	1%
CCc1nnc(NS(=O)(=O)c2ccc(NS(=O)(=O)c3ccccc3[N+](=O)[O-])cc2)s1	0%	?	11%	0%
COC(=O)COc1ccc(-c2nccc(-c3ccccn3)n2)cc1	-2%	23%	7.3µM*	-8%
COCCN(Cc1cc2c(C)cc(C)cc2nc1Cl)C(=O)c1ccccc1F	-1%	?	18µM*	?
O=C(NCCc1nc2ccccc2n1Cc1c(F)cccc1Cl)c1ccco1	8%	0%	-8%	1%
COc1cc(OC)c2c(c1C(CCN1CCCC1)c1ccc(N(C)C)cc1)OC(=O)CC2c1ccc(N(C)C)cc1 (stereo not given)	.	51%	-12%	-24%
Cc1cc(Nc2cccc([N+](=O)[O-])c2)n2c(nc3ccccc32)c1C#N	4%	5%	10µM*	?
COc1ccc(C(=O)NC(Nc2ccc(C)cc2)C(Cl)(Cl)Cl)cc1 (stereo not given)	4%	-3%	21µM*	?
